Results filed as inconclusive are left out. Active and inactive are the calls of the source. Rule for the calls: active = hit-call score of the fitted dose curve at least 0.9, where 1 is the maximum; inconclusive = response in the unintended direction; inactive = score below 0.9.

Consider 18 compounds from PubChem BioAssay (EPA / NIEHS).

human Peripheral-type Benzodiazepine Receptor (PBR), TSPO (gene 706), sequence (P30536 whole entry, looked up): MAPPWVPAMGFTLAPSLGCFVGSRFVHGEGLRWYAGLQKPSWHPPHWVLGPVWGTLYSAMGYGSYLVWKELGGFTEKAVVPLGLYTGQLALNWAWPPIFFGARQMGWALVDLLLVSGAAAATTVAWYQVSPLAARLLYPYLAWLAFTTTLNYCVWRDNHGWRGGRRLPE

The assay addresses human Peripheral-type Benzodiazepine Receptor (PBR), TSPO (gene 706) (UniProt P30536). Put plainly: NVS_MP_hPBR: NovaScreen (NVS) Membrane Protein Assay for human Peripheral-type Benzodiazepine Receptor (PBR) (AID 2283331). As for the experimental part: NVS_MP_hPBR is a biochemical, single-readout assay that uses extracted gene-proteins from Human colonic cell membranes in a tissue-based cell-free assay. Measurements were taken 1 hour after chemical dosing in a 48-well plate.NVS_MP_hPBR is one of one assay component(s) measured or calculated from the NVS_MP_hPBR assay. It is designed to make measurements of radioligand binding, a form of binding reporter, as detected with scintillation counting signals by Filter-based radiodetection technology.Data from the assay component NVS_MP_hPBR was analyzed into 1 assay endpoint. This assay endpoint, NVS_MP_hPBR, was analyzed in the positive analysis fitting direction relative to DMSO as the negative control and baseline of activity. Using a type of binding reporter, loss-of-signal activity can be used to understand changes in the binding as they relate to the gene TSPO. Furthermore, this assay endpoint can be referred to as a primary readout, because the performed assay has only produced 1 assay endpoint. To generalize the intended target to other relatable targets, this assay endpoint is annotated to the transporter intended target family, where the subfamily is cholesterol transporter.
Binding assays used specific radioligands (tritiated, iodinated) with non-radioactive competitive displacement ligands in agonist or antagonist protocols (as indicated) and various reference compounds and inhibitors to titrate specific binding to receptors and transporters. Most enzyme assays (CYPs, kinases, phosphatases, proteases, HDACs) used recombinant protein and specific substrates (fluorescence mostly, some colorimetric and radioactive) and inhibitors, followed by a biochemical separation of substrate and product. All assays for the biochemical HTS were initially run in duplicate at a single concentration (10 uM for CYP450 assays and 25 uM for all others). […] Each assay was run with positive and negative controls, and concurrent controls on every plate. The follow-up (secondary) screen tested active chemical-pairs in concentration series, as well as a few additional assays not tested in the primary screen, some selected negative inactives, and several cases re-run in the concentration series for confirmatory purposes.
`CC(Cl)COP(=O)(OCC(C)Cl)OCC(C)Cl` (stereo not drawn): the AC50 is 25 µM (active). On to `C/C=C/C=C/CCCCCCCO`, for which the AC50 was 12.2 µM (active).

Regarding `O=C(OCc1ccccc1)c1ccc(O)cc1`, the AC50 is 6.36 µM (active). Turning to `C=C1C[C@H]2[C@@H]3C=C(C)C4=CC(=O)CC[C@]4(C)[C@H]3CC[C@]2(C)[C@@]1(OC(C)=O)C(C)=O`, the AC50 is 0.732 µM (active).

Regarding `CCOC(=O)C1=NOC(c2ccccc2)(c2ccccc2)C1`, the AC50 is 8.19 µM (active). On to `CCCCC/C=C\C/C=C\CCCCCCCC(=O)O`, for which the concentration at half-maximal activity (AC50) was 5.35 µM (active).

As for `CCCCNS(=O)(=O)c1ccc(C)cc1`, the concentration at half-maximal activity (AC50) is 7.96 µM (active). On to `CCOC(=O)C1=NN(c2ccc(Cl)cc2Cl)C(C)(C(=O)OCC)C1` (stereo not drawn), for which the AC50 was 10.9 µM (active). `CN(C)c1ccc2nc3ccc(=[N+](C)C)cc-3sc2c1`: the AC50 was 10.2 µM (active). Same read-out and setting: next, `COc1ccc(C(=O)/C(Br)=C\C(=O)O)cc1`: 9.63 µM (active). The same measure, in the same setting: the figure for `CCCCCCCOC(=O)c1ccc(O)cc1` is 2.98 µM (active); for `C=CCOC(=O)c1ccc(C(=O)OCC=C)c(C(=O)OCC=C)c1` it is 9.19 µM (active). On to `CCCCNC(=S)NCCCC`, for which the call was inactive.

In the case of `COc1ccc(-c2coc3cc(O)cc(O)c3c2=O)cc1`, the AC50 was 0.293 µM (active). In the case of `O=C(Oc1ccccc1)c1ccccc1C(=O)Oc1ccccc1`, the half-maximal activity concentration (AC50) is 1.78 µM (active). Turning to `CC/C=C\C/C=C\C/C=C\CCCCCCCC(=O)OC`, the AC50 was 7.69 µM (active).

`COC(OC)(C(=O)c1ccccc1)c1ccccc1`: the AC50 is 21.9 µM (active). Same read-out and setting: next, `O=C(O)c1cc(O)c2ccccc2c1O`: 18 µM (active).
